{"source": "PubChem BioAssay (NCI)", "note": "About 83,000 compounds went through this panel and 20% of them were active in at least one assay; those are over-represented in the sample as a whole.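 Plates (96-well) were seeded with cells, treated with compound at one concentration, and incubated for 48 hours before percent growth was determined.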 Activity calls are given as the source filed them. The calls were made as follows: active = growth percent below 10; inactive = the rest.", "data": [{"system": "SK-MEL-28 melanoma", "experiment": "NCI-60 one-dose screen, 48 h (100 = growth as untreated, 0 = no growth, -100 = all killed)", "conditions": "10 µM unless noted", "values": [{"smiles": "Brc1ccc(-c2n(Cc3ccc4ccccc4c3)c(-c3ccccc3)c(-c3ccccc3)[n+]2Cc2ccc3ccccc3c2)cc1", "growth": "-96.3% (active)"}, {"smiles": "O=C1CCCc2cc(OCC(=O)N3CCCCC3)ccc2N1", "growth": "119% (inactive)"}, {"smiles": "COc1cc2c3c(n(CCCN4CCC[C@@H]4CO)c(=O)c2cc1OC)-c1cc2c(cc1C3=O)OCO2", "growth": "-92.1% (active)"}, {"smiles": "CC(=O)c1c(N)c(C#N)cn1-c1ccc(Cl)cc1Cl", "growth": "106% (inactive)"}, {"smiles": "Cc1ccc(C2CC(c3ccc(S(=O)(=O)NCCNc4nc(Nc5ccc(F)cc5)nc(N(C)C)n4)cc3)=Nc3c(N)nc(N)nc3N2)cc1", "note": "(stereo not drawn)", "growth": "59.8% (inactive)"}, {"smiles": "Cc1ccc(C(=O)C(c2c[nH]c3ccccc23)c2c[nH]c3ccccc23)cc1", "growth": "19.7% (inactive)"}, {"smiles": "COc1cc(-c2nc3ccc(C)cc3[nH]2)ccc1OCc1nnc(-c2ccc(Br)cc2)o1", "growth": "27.1% (inactive)"}, {"smiles": "Nc1nnc(-c2c[nH]c3ccc(Br)cc23)c(-c2c[nH]c3ncc(Br)cc23)n1", "growth": "37.5% (inactive)"}, {"smiles": "Cc1ccc(-c2nc(C#N)c(S(=O)(=O)N3CCN(S(=O)(=O)c4ccc(Cl)cc4)CC3)o2)cc1", "growth": "98.7% (inactive)"}, {"smiles": "CCOC(=O)C1=C(N)N(c2ccccc2)C2=C(C(=O)CC(C)(C)C2)C1c1ccccc1Cl", "note": "(stereo not drawn)", "growth": "81.4% (inactive)"}, {"smiles": "Cc1ccc(C(=O)NN2C(=O)/C(=C/C=C/c3ccc([N+](=O)[O-])o3)SC2=S)cc1", "growth": "-94.3% (active)"}, {"smiles": "CCCS(=O)(=O)N1CCCC(C(=O)Nc2nc3ccc(NC(=O)c4ccc(F)c(OC)c4F)cc3s2)C1", "note": "(stereo not drawn)", "growth": "59.9% (inactive)"}, {"smiles": "O=C1CC(Sc2n[nH]c(-c3ccncc3)n2)C(=O)N1c1ccc(Br)cc1", "note": "(stereo not drawn)", "growth": "108% (inactive)"}, {"smiles": "COc1ccc(NC(=O)Nc2ccc(OCc3ccc(F)cc3)cc2)cc1", "growth": "75.5% (inactive)"}, {"smiles": "COc1ccc(/C=C/c2nc3ccccc3n3c(-c4ccc(Cl)cc4)nnc23)cc1", "growth": "104% (inactive)"}, {"smiles": "CC1(C)CC[C@]2(C(=O)O)CC[C@]3(C)C(=CCC4[C@@]5(C)C[C@@H](O)[C@@H]6OC(c7ccccc7Br)OC[C@@]6(C)C5CC[C@]43C)C2C1", "note": "(stereo partly drawn)", "growth": "39.5% (inactive)"}, {"smiles": "CC(=O)OCC1OC(OC2C(COC(C)=O)OC(n3cc(COc4ccc5ccc(=O)oc5c4)nn3)C(OC(C)=O)C2OC(C)=O)C(OC(C)=O)C(OC(C)=O)C1OC(C)=O", "note": "(stereo not drawn)", "growth": "109% (inactive)"}, {"smiles": "COc1ccc(Cc2nn(CC(=O)N/N=C/c3ccc(F)cc3)c(=O)c3c(C)noc23)cc1", "growth": "35.9% (inactive)"}, {"smiles": "O=C(c1ccccc1)C(c1c[nH]c2ccccc12)c1c[nH]c2ccccc12", "growth": "76.9% (inactive)"}, {"smiles": "N=C1N=C(SCc2nc3ccccc3[nH]2)NC(=O)/C1=C/c1ccc(Cl)cc1", "growth": "110% (inactive)"}, {"smiles": "Cn1cc(-c2cc3nc(-c4c[nH]c5ccc(Cl)cc45)cc(N)n3n2)c2ccccc21", "growth": "-97.4% (active)"}, {"smiles": "CC1(C)CC[C@]2(C(=O)O)CC[C@]3(C)C(=CCC4[C@@]5(C)C[C@@H](O)[C@@H]6OC(c7ccco7)OC[C@@]6(C)C5CC[C@]43C)C2C1", "note": "(stereo partly drawn)", "growth": "24.9% (inactive)"}, {"smiles": "COc1ccc(C2CC(c3ccc(S(=O)(=O)NCCNc4nc(Nc5ccc(F)cc5)nc(N(C)C)n4)cc3)=Nc3c(N)nc(N)nc3N2)cc1", "note": "(stereo not drawn)", "growth": "85.5% (inactive)"}, {"smiles": "O=C(Nc1ccccc1)N1CCN(c2cc(-c3cn(-c4ccccc4)nc3-c3cccc(O)c3)ccn2)CC1", "growth": "73.2% (inactive)"}, {"smiles": "CNS(=O)(=O)c1ccc(Nc2ccc(C(F)(F)F)cc2)c(-c2cn(C)cn2)c1", "growth": "74.8% (inactive)"}, {"smiles": "CCS(=O)(=O)N1CCCC(C(=O)Nc2nc3ccc(NC(=O)c4ccc(F)c(OC)c4F)cc3s2)C1", "note": "(stereo not drawn)", "growth": "78.6% (inactive)"}, {"smiles": "COc1ccc(CCC2c3c(cc4c(c3OC)OCO4)CCN2C)cc1", "note": "(stereo not drawn)", "growth": "-98.3% (active)"}, {"smiles": "Nc1nc(-c2ccccc2)c(N=Nc2ccc([N+](=O)[O-])cc2Cl)s1", "growth": "89.1% (inactive)"}, {"smiles": "CN(C)c1nc(NCCNS(=O)(=O)c2ccc(C3=Nc4c(N)nc(N)nc4NC(c4ccccc4)C3)cc2)nc(Nc2ccc(F)cc2)n1", "note": "(stereo not drawn)", "growth": "60.2% (inactive)"}, {"smiles": "N/C(=N\\c1nc2ccccc2s1)NC(=O)Nc1ccc(Cl)cc1Cl", "growth": "-33.2% (active)"}, {"smiles": "CCCCn1c(O)c(N=Nc2nc(-c3cc4ccccc4oc3=O)cs2)c2cc(Br)ccc21", "growth": "104% (inactive)"}, {"smiles": "Cc1cccc(-c2nc(Nc3cccc(S(N)(=O)=O)c3)c3ccccc3n2)c1", "growth": "57.7% (inactive)"}, {"smiles": "Cn1cc(-c2cc(N)n3nc(-c4cn(C)c5ccccc45)cc3n2)c2cc(Br)ccc21", "growth": "-86.4% (active)"}]}]}
